# Records with an inconclusive call do not appear. Entries that show only a call come without a potency. Values without a mark were called inactive. Activity calls are given as the source filed them. Calls come from the whole dose curve; as a rule, active = well fitted inhibition curve with a large enough effect; inconclusive = small, poorly fitted or top-dose-only effect; inactive = flat fitted curve, though single readings scatter.
# Tests used:
# GB4 = experiment: qHTS profiling for inhibitors of Plasmodium falciparum proliferation (AID 504749); conditions: P. falciparum in erythrocytes, SYBR Green DNA, 72 h; series mostly up to 28.7 µM
# How it was run: (§1)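 Parasite proliferation within erythrocytes, 72 h exposure. Endpoint: SYBR Green I fluorescence after overnight lysis at room temperature. Controls: 0.29 uM artemisinin, DMSO.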
# HB3 = experiment: as above; conditions: P. falciparum in erythrocytes, SYBR Green DNA, 72 h; series mostly up to 28.7 µM
# How it was run: as §1
# ICS = experiment: as above; conditions: P. falciparum in erythrocytes, SYBR Green DNA, 72 h; series mostly up to 28.7 µM
# How it was run: as §1
# JCK = experiment: as above; conditions: P. falciparum in erythrocytes, SYBR Green DNA, 72 h; series mostly up to 28.7 µM
# How it was run: as §1
# N140 = experiment: as above; conditions: P. falciparum in erythrocytes, SYBR Green DNA, 72 h; series mostly up to 28.7 µM
# How it was run: as §1
# P94_40 = experiment: as above; conditions: P. falciparum in erythrocytes, SYBR Green DNA, 72 h; series mostly up to 28.7 µM
# How it was run: as §1
# PAD = experiment: as above; conditions: P. falciparum in erythrocytes, SYBR Green DNA, 72 h; series mostly up to 28.7 µM
# How it was run: as §1
# PC15 = experiment: as above; conditions: P. falciparum in erythrocytes, SYBR Green DNA, 72 h; series mostly up to 28.7 µM
# How it was run: as §1
# PC26 = experiment: as above; conditions: P. falciparum in erythrocytes, SYBR Green DNA, 72 h; series mostly up to 28.7 µM
# How it was run: as §1
# PC49 = experiment: as above; conditions: P. falciparum in erythrocytes, SYBR Green DNA, 72 h; series mostly up to 28.7 µM
# How it was run: as §1
# SC27B = experiment: as above; conditions: P. falciparum in erythrocytes, SYBR Green DNA, 72 h; series mostly up to 28.7 µM
# How it was run: as §1
# TAB109 = experiment: as above; conditions: P. falciparum in erythrocytes, SYBR Green DNA, 72 h; series mostly up to 28.7 µM
# How it was run: as §1
# TAB113 = experiment: as above; conditions: P. falciparum in erythrocytes, SYBR Green DNA, 72 h; series mostly up to 28.7 µM
# How it was run: as §1
# TAB165 = experiment: as above; conditions: P. falciparum in erythrocytes, SYBR Green DNA, 72 h; series mostly up to 28.7 µM
# How it was run: as §1
# W2 = experiment: as above; conditions: P. falciparum in erythrocytes, SYBR Green DNA, 72 h; series mostly up to 28.7 µM
# How it was run: as §1
# HaCat = experiment: Cytotoxic Profiling of Annotated Libraries Using Quantitative High-Throughput Screening (AID 1296008); conditions: Five cell lines viability, CellTiter-Glo ATP luminescence, 48-72 h; max response: active compounds read low
# How it was run: (§2)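 Compounds were pin-transferred onto cells and incubated 48 or 72 hr at 37 degree Celsius, 95% humidity. CellTiter-Glo was added, plates sat 10 min at room temperature, then ATP-coupled luminescence was imaged as the viability read-out.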
# KB-3-1 = experiment: as above; conditions: Five cell lines viability, CellTiter-Glo ATP luminescence, 48-72 h; max response: active compounds read low
# How it was run: as §2
# CRL-7250 = normal cell line; experiment: as above; conditions: Five cell lines viability, CellTiter-Glo ATP luminescence, 48-72 h; max response: active compounds read low
# How it was run: as §2
# P93_24 = experiment: qHTS profiling for inhibitors of Plasmodium falciparum proliferation (AID 504749); conditions: P. falciparum in erythrocytes, SYBR Green DNA, 72 h; series mostly up to 28.7 µM
# How it was run: as §1
# HEK293 = experiment: Cytotoxic Profiling of Annotated Libraries Using Quantitative High-Throughput Screening (AID 1296008); conditions: Five cell lines viability, CellTiter-Glo ATP luminescence, 48-72 h; max response: active compounds read low
# How it was run: as §2
# Note: nearly all actives have a fitted effect of over 60% in size.
# Potency is the fitted concentration of half-maximal effect.
structure (smiles),measurement,setting,value
CC(=O)Nc1c(I)cc(I)c(C(=O)O)c1I,Potency,GB4,inactive
same,Potency,HB3,inactive
same,Potency,ICS,inactive
same,Potency,JCK,inactive
same,Potency,N140,inactive
same,Potency,P94_40,inactive
same,Potency,PAD,inactive
same,Potency,PC15,inactive
same,Potency,PC26,inactive
same,Potency,PC49,inactive
same,Potency,SC27B,inactive
same,Potency,TAB109,inactive
same,Potency,TAB113,inactive
same,Potency,TAB165,inactive
same,Potency,W2,inactive
same,max response,HaCat,4.29%
same,max response,KB-3-1,-17.1%
C[C@]12CC[C@H]3[C@@H](CCC4=CC(=O)CC[C@@]43C)[C@@H]1CC[C@@H]2C(=O)CO,max response,CRL-7250,-11.9%
same,max response,KB-3-1,-3.06%
NC(=O)C(=O)N/N=C/c1ccc([N+](=O)[O-])o1,Potency,HB3,inactive
same,Potency,ICS,inactive
same,Potency,JCK,inactive
same,Potency,N140,inactive
same,Potency,P93_24,inactive
same,Potency,P94_40,inactive
same,Potency,PAD,inactive
same,Potency,PC15,inactive
same,Potency,PC49,inactive
same,Potency,SC27B,inactive
same,Potency,TAB109,inactive
same,Potency,TAB113,inactive
same,Potency,TAB165,inactive
same,outcome,HaCat,inactive
same,max response,KB-3-1,30.2%
COc1cccc(CCc2ccccc2OCC(CN(C)C)OC(=O)CCC(=O)O)c1 (stereo not given),Potency,GB4,2.13 µM (active)
same,Potency,HB3,12.6 µM (active)
same,Potency,ICS,1.12 µM (active)
same,Potency,JCK,10 µM (active)
same,Potency,N140,2.82 µM (active)
same,Potency,P93_24,4.47 µM (active)
same,Potency,P94_40,4.47 µM (active)
same,Potency,PAD,3.55 µM (active)
same,Potency,PC15,5.01 µM (active)
same,Potency,PC26,3.79 µM (active)
same,Potency,PC49,3.16 µM (active)
same,Potency,SC27B,5.01 µM (active)
same,Potency,TAB109,4.47 µM (active)
same,Potency,TAB113,5.62 µM (active)
same,Potency,TAB165,4.47 µM (active)
same,Potency,W2,0.757 µM (active)
same,max response,CRL-7250,3.68%
same,max response,KB-3-1,-2.49%
O=C(CCN1CCC(c2ccccc2)C1)c1ccc2c(c1)OCCO2 (stereo not given),Potency,HB3,inactive
same,Potency,ICS,inactive
same,Potency,JCK,inactive
same,Potency,N140,inactive
same,Potency,PAD,inactive
same,Potency,PC15,inactive
same,Potency,PC26,inactive
same,Potency,PC49,inactive
same,Potency,SC27B,inactive
same,Potency,TAB109,inactive
same,Potency,TAB113,inactive
same,Potency,TAB165,inactive
same,Potency,W2,inactive
same,outcome,HaCat,inactive
same,max response,KB-3-1,-5.38%
COc1cc(-c2ccc(=O)[nH]n2)ccc1OC(F)F,Potency,GB4,inactive
same,Potency,HB3,inactive
same,Potency,ICS,inactive
same,Potency,N140,0.224 µM (active)
same,Potency,P93_24,0.0112 µM (active)
same,Potency,P94_40,0.112 µM (active)
same,Potency,PAD,inactive
same,Potency,PC15,inactive
same,Potency,SC27B,inactive
same,Potency,TAB109,0.0447 µM (active)
same,Potency,TAB113,0.0355 µM (active)
same,Potency,TAB165,0.282 µM (active)
same,Potency,CRL-7250,1.19 µM (active)
CN1CCCC(CC2c3ccccc3Sc3ccccc32)C1 (stereo not given),max response,HaCat,2.06%
same,max response,KB-3-1,7.2%
Cc1c(C)n(Cc2ccccc2)c2ccc(C(=O)OCCN(C)C)cc12,Potency,HB3,inactive
same,Potency,JCK,inactive
same,Potency,N140,inactive
same,Potency,P93_24,inactive
same,Potency,P94_40,inactive
same,Potency,PAD,inactive
same,Potency,PC15,inactive
same,Potency,PC26,inactive
same,Potency,PC49,inactive
same,Potency,SC27B,inactive
same,Potency,TAB109,inactive
same,Potency,TAB113,inactive
same,Potency,TAB165,inactive
same,outcome,HaCat,inactive
same,max response,KB-3-1,1.73%
CCCCOc1cc(C(=O)NCCN(CC)CC)c2ccccc2n1,Potency,HB3,inactive
same,Potency,JCK,inactive
same,Potency,N140,inactive
same,Potency,P93_24,inactive
same,Potency,P94_40,inactive
same,Potency,PAD,inactive
same,Potency,PC15,inactive
same,Potency,PC26,inactive
same,Potency,PC49,inactive
same,Potency,SC27B,inactive
same,Potency,TAB109,inactive
same,Potency,TAB113,inactive
same,Potency,TAB165,inactive
same,max response,HaCat,2.41%
same,max response,KB-3-1,0.155%
C#C[C@]1(O)CC[C@H]2[C@@H]3CCc4cc(OC5CCCC5)ccc4[C@H]3CC[C@@]21C,Potency,HB3,inactive
same,Potency,JCK,inactive
same,Potency,N140,inactive
same,Potency,P93_24,inactive
same,Potency,PAD,inactive
same,Potency,PC15,inactive
same,Potency,PC26,inactive
same,Potency,PC49,inactive
same,Potency,TAB109,inactive
same,Potency,TAB165,inactive
same,max response,CRL-7250,0.636%
same,max response,KB-3-1,-14.7%
CCCOC(C(=O)OC1CCN(C)CC1)(c1ccccc1)c1ccccc1,Potency,ICS,7.94 µM (active)
same,Potency,PAD,inactive
same,Potency,PC49,inactive
same,Potency,W2,6.01 µM (active)
same,max response,CRL-7250,-3.11%
same,max response,HaCat,-26.2%
Oc1c(I)cc(Cl)c2cccnc12,Potency,HB3,inactive
same,Potency,JCK,inactive
same,Potency,P93_24,inactive
same,Potency,P94_40,12.6 µM (active)
same,Potency,PC15,inactive
same,Potency,PC26,inactive
same,Potency,PC49,inactive
same,Potency,TAB109,12.6 µM (active)
same,Potency,TAB165,12.6 µM (active)
same,Potency,W2,inactive
same,outcome,HaCat,inactive
same,max response,KB-3-1,-8.86%
O=S1(=O)c2cccc3cccc(c23)N1CCCN1CCN(c2ccc(F)cc2)CC1,Potency,GB4,inactive
same,Potency,HB3,inactive
same,Potency,JCK,inactive
same,Potency,N140,inactive
same,Potency,P93_24,inactive
same,Potency,PAD,inactive
same,Potency,PC15,inactive
same,Potency,PC49,inactive
same,Potency,SC27B,inactive
same,Potency,TAB109,inactive
same,Potency,TAB113,inactive
same,Potency,TAB165,inactive
same,Potency,W2,inactive
same,max response,HaCat,-0.344%
same,max response,KB-3-1,-1.2%
OC[C@H]1O[C@@H](n2cnc3c(=S)nc[nH]c32)[C@H](O)[C@@H]1O,Potency,HEK293,4.73 µM (active)
same,Potency,HaCat,2.99 µM (active)
CN(C(=O)CN(CCO)CC(=O)N(C)C(C)(C)Cc1ccccc1)C(C)(C)Cc1ccccc1,Potency,HB3,inactive
same,Potency,JCK,inactive
same,Potency,P93_24,inactive
same,Potency,P94_40,inactive
same,Potency,PAD,inactive
same,Potency,PC15,inactive
same,Potency,PC26,inactive
same,Potency,PC49,inactive
same,Potency,SC27B,inactive
same,Potency,TAB109,inactive
same,Potency,TAB113,inactive
same,Potency,W2,3.61 µM (active)
same,max response,HaCat,-0.203%
same,max response,KB-3-1,-13.8%
COc1ccc(CCN2CCC(Nc3nc4ccccc4n3Cc3ccc(F)cc3)CC2)cc1,Potency,GB4,1.9 µM (active)
same,Potency,HB3,4.47 µM (active)
same,Potency,ICS,2.82 µM (active)
same,Potency,JCK,6.31 µM (active)
same,Potency,N140,3.55 µM (active)
same,Potency,P93_24,2.82 µM (active)
same,Potency,P94_40,3.16 µM (active)
same,Potency,PAD,3.98 µM (active)
same,Potency,PC15,6.31 µM (active)
same,Potency,PC26,6.75 µM (active)
same,Potency,PC49,4.47 µM (active)
same,Potency,SC27B,3.98 µM (active)
same,Potency,TAB109,2.51 µM (active)
same,Potency,TAB113,3.98 µM (active)
same,Potency,TAB165,2.82 µM (active)
same,Potency,W2,3.01 µM (active)
same,Potency,HEK293,9.44 µM (active)
